TCR act – activators of T cell receptors. primary human leukocytes, anti-CD3, IL-2 HTRF, 48 h. Potency, µM (titrated, usually from 9.22 µM), actives largely listed as activators. 330,000 tested, under 10 active. AID 504894
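Primary human leukocytes receive a-CD3 beads and test compound and are incubated 48 hr. Secreted IL-2 is then assayed by HTRF, measuring 665nm acceptor emission after 320nm excitation of the europium donor.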
Mito fusion act – blocks mitochondrial division or promotes mitochondrial fusion; Potency, µM (highest dose often 46.1 µM), actives largely listed as activators; AID 485298; hit rate 0.23% among 320,000; S. cerevisiae fusion-defective mutant growth rescue, CellTiterGlo 48 h; also: nearly all actives have a fitted effect of over 45% in size
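Compounds are tested for their ability to restore growth of mitochondrial fusion-defective yeast strains at non-permissive 37C in YPEG medium over 48 hours. Viability is quantified by luciferase luminescence.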
ClpP mod – qHTS Assay for Activators of ClpP; purified B. subtilis ClpP, FRET peptide cleavage, 20 min; Potency, µM (series often up to 57.5 µM); ATP-dependent Clp protease proteolytic subunit (Bacillus subtilis (strain 168)), P80244; hit rate 1.9% among 340,000; active = well fitted falling curve with a large enough effect; inconclusive = small, poorly fitted or top-dose-only effect; inactive = no such curve, though single readings can be large or run the other way; also: the source files actives as falling curves though it sought activators and does not explain the sign; nearly all actives have a fitted effect of over 65% in size
Target sequence (P80244 whole entry, looked up): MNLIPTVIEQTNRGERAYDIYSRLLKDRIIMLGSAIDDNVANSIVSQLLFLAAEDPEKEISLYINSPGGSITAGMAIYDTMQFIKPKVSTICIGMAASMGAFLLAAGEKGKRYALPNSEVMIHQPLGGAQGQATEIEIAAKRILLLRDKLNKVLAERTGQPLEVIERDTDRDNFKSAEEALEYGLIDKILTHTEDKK
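Purified B. subtilis ClpP, 10 microg/mL final in Tris/HCl pH8 with KCl, BSA, glycerol and Tween-20, cleaved an Abz/nitrotyrosine-quenched decapeptide. Fluorescence (ex 320, em 430) was read at 0 and 20 min at room temperature. Delta was normalized to 5.8 microM ADEP and DMSO/no-enzyme controls.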
MBNL1-CUG inh – inhibitors of human MBNL1 binding to CUG repeat RNA; Potency, µM (doses to about 57.5 µM), usual class: inhibitors; Q9NR56; TR-FRET MBNL1-His/biotin-(CUG)12 binding, 665/545 ratio; AID 2675; hit rate 0.036% among 280,000; active = well fitted inhibition curve with a large enough effect in the signal ratio, with a control signal flat, not every such curve was filed as active; inconclusive = small, poorly fitted or top-dose-only effect, or effect the other way, or a change in a side signal; inactive = no such curve, though single readings can be large or run the other way; the % refers to the signal ratio
Target sequence (Q9NR56 whole entry, looked up): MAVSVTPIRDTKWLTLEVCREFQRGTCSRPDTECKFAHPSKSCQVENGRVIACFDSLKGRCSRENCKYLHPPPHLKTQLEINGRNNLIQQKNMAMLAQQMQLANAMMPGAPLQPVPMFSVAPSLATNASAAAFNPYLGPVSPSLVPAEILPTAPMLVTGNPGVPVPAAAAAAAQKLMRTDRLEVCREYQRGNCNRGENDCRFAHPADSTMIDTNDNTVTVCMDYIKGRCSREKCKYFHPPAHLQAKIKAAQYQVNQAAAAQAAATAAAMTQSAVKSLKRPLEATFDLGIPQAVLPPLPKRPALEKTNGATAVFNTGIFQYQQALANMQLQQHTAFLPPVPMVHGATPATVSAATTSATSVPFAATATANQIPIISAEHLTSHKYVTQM
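Ratiometric TR-FRET (665 over 545 nm, excitation 340 nm) tracks disruption of MBNL1-His/biotin-(CUG)12 complex after 60 min at room temperature, with compounds at 92 nM to 58 uM final.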
A-T KAP1 phos – potential ataxia-telangiectasia treatments restoring KAP-1 phosphorylation | F2112 A-T fibroblasts, KAP-1 phosphorylation AlphaLISA; neocarzinostatin DNA damage 30 min before lysis | Potency, µM (series often up to 57.5 µM), most hits filed as activators | hit rate 0.19% among 320,000 | AID 485349; also: nearly all actives have a fitted effect of over 45% in size
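ATM-like activity read as KAP-1 phosphorylation via AlphaLISA donor/acceptor antibody pairs after lysis and 6 hr at 25C. Cells were ATM-null patient fibroblasts (F2112, hTERT), dosed 60 min, then exposed to the DSB inducer NCS for 30 min.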
GRP78 ERSR act – inducers of ER stress response in human glioma cells | U87-MG GRP78 promoter luciferase reporter, 16 h | Potency, µM, hits mostly activators | hit rate 0.02% among 420,000 | AID 602332; also: series mostly up to about 76 µM; nearly all actives have a fitted effect of over 35% in size
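Stably transfected U87-MG human glioma cells carrying a GRP78-based luminescent sensor were seeded at 1000 cells/well, pin-dosed with compounds and incubated 16 h. Luciferase reagent was then added, and end-point luminescence was read after 10 min at room temperature.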
Numbers stand for hits; i = inactive; ? = inconclusive; nt = no result shown; ! = not confirmed by another sample. Shown are actives, neighbours in structure and some others; about 1.8% of the full set was active somewhere. Unless noted, calls follow the shape of the dose curve; as a rule, active = well fitted curve in the direction sought with a large enough effect; inconclusive = small, poorly fitted or top-dose-only effect, or another doubt; inactive = no such curve, though single readings can be large; an effect the other way counts as inactive or inconclusive.

SMILES | TCR act | Mito fusion act | ClpP mod | MBNL1-CUG inh | A-T KAP1 phos | GRP78 ERSR act
O=C(Nc1ccc(Cl)cn1)c1cc2c(s1)-c1ccccc1OC2 | i | i | i | nt | 16µM | i
CCOc1ccc(-c2cc(NC(=O)c3ccccc3)c(C(=O)OC)s2)cc1 | nt | nt | 35µM | nt | nt | i
CCNC(=O)c1c(O)c2ccccc2[nH]c1=O | i | i | 25µM | i | i | i
Cc1ccc(-c2nc3ccccn3c2NCc2ccc3c(c2)OCO3)cc1 | i | i | 31.6µM | i | i | i
O=C(O)c1c2c(nc3ccccc13)CCCCC2 | i | i | i | nt | i | i
N#Cc1nc(-c2ccco2)oc1NCc1cccnc1 | i | i | i | ? | i | i
COc1ccc(-c2cc(C(=O)N3CCN(c4cccc(C)c4C)CC3)c3ccccc3n2)cc1OC | i | i | 25.1µM | nt | i | i
Cc1ccccc1N=C(NOCc1ccccc1)c1nonc1N | i | 22µM | i | i | i | i
CCOC(=O)c1ccccc1N=N/C(C(C)=O)=C(/C)O | i | i | 28.2µM | i | i | i
Cc1ccc(NC(=O)Nc2csc3c2CCCC3)c(C)c1 | nt | nt | i | nt | nt | i
CCCCn1c(N)c(N(CCC(C)C)C(=O)c2ccccc2C)c(=O)[nH]c1=O | i | i | nt | i | i | i
O=C(NN=C1C2CC3CC(C2)CC1C3)c1ccncc1 | i | i | i | i | i | i
O=C(O)c1cc(NCc2cccs2)ccc1N1CCOCC1 | i | i | i | i | i | i
COc1ccc(CNC(=O)c2cnn(-c3ncc4c(n3)-c3ccccc3CC4)c2C)cc1OC | nt | nt | nt | nt | nt | i
COC(=O)c1ccc(C(=O)OC)c(N)c1 | nt | i | nt | i | ? | nt
CC12CCC=CC1C(c1ccc(F)c(/C=C/c3ccccc3)c1)N(Cc1ccccc1)C2=O (configuration not stated) | nt | nt | nt | nt | nt | i
COc1ccc2cc(/C=N/O)c(Cl)nc2c1 | i | i | i | i | i | i
COC(=O)C1=CN(Cc2ccc(OC)cc2)C=C(C(=O)OC)C1c1cc(OC)c(OC)c(OC)c1 | i | i | nt | ? | ? | i
Cc1ccc(-c2c(C#N)c(N)nc3c2CCCCC3)cc1 | nt | i | i | i | i | i
COc1ccc(C(=O)OCC(N)=O)cc1[N+](=O)[O-] | i | i | 28.2µM | i | i | i
COC(=O)c1ccc(C(=O)NCC2Cc3cccc(-c4ccc(C(=O)OC)cn4)c3O2)cc1 (configuration not stated) | nt | nt | nt | nt | nt | i
Cc1cc(C)cc(OCC(=O)Nc2ccc(-c3nc4ncccc4o3)cc2C)c1 | nt | i | ? | nt | nt | i
CCOc1cccc2sc(N3CCN(C(=O)c4ccc5ncsc5c4)CC3)nc12 | i | i | 22µM | nt | i | i
COc1ccc(-c2c(-c3cc(OC)cc(OC)c3)sc3ccc(OC)cc23)cc1 | i | nt | 17.8µM | nt | i | i
Cc1ccc2nc(-c3ccc(NC(=O)COc4ccccc4)cc3)sc2c1 | nt | nt | i | nt | nt | i
SMILES | TCR act | Mito fusion act | ClpP mod | MBNL1-CUG inh | A-T KAP1 phos | GRP78 ERSR act
O=C(CNC(=S)NC(=O)c1ccc(Br)o1)c1ccccc1 | i | i | i | i | i | i
Cc1ccc(NCC(=O)N=Nc2c(O)[nH]c3ccc([N+](=O)[O-])cc23)cc1 | i | i | nt | nt | i | 40µM
COc1ccc(OC)c(-c2csc(NC(=O)COC(=O)C3(C)CC3(Cl)Cl)n2)c1 (configuration not stated) | i | 16µM | i | nt | i | i
COc1ccccc1N(Cc1cc2cccc(C)c2[nH]c1=O)C(=O)c1cccc(Cl)c1 | nt | nt | 25.1µM | nt | nt | i
COc1ccc(CC(=O)Nc2nc(-c3cc(OC)ccc3OC)cs2)cc1 | i | i | nt | i | i | i
Cn1ccc(C(=O)NCC2CCC3(CCN(Cc4ccc(F)cc4F)CC3)O2)n1 (configuration not stated) | nt | nt | nt | nt | nt | i
Cc1ccc2nc(-c3cccnc3)oc2c1 | i | i | 1.4µM! | i | i | i
O=C(COc1coc(CN2CCc3ccccc3C2)cc1=O)N1CCOCC1 | i | i | 28.2µM | nt | i | i
COc1cc(OC)cc(-c2sc3ccc(OC)cc3c2-c2ccc(O)cc2)c1 | i | nt | ? | nt | i | i
COc1cccc(CN2C(=O)c3cccc(N)c3C2=O)c1 | i | i | i | ? | 25.1µM | i
COc1cc(NC(=O)CSc2nc(=O)n(CCCN3CCOCC3)c3c2CCC3)cc(OC)c1 | i | i | 25µM | nt | i | i
O=C(Cn1c(-c2cccs2)cc2cc(Cl)ccc21)N1CCCCC1 | nt | nt | 35.5µM | nt | nt | i
COC(=O)[C@@H]1C[C@@]2(O)[C@@H](O)[C@@H](O)[C@@H](O)C[C@H]2N1Cc1ccc(Cl)cc1 | i | i | i | i | 39.8µM | i
CC(C)Cc1ccc(/C=C/C(=O)N2CCOCC2)cc1 | i | i | i | nt | i | i
CSC(=NNC(=O)c1ccc(O)cc1)SC | i | i | 28µM | i | i | i
COc1ccc2c3n(nc2c1)CCN=C3c1cc(Cl)c(N)c(Cl)c1 | i | i | i | nt | i | i
CN(C)c1oc(-c2ccc(OCc3ccc(Cl)cc3)cc2)nc1C#N | nt | i | 15.8µM | i | i | i
OC1(c2ccc3c(c2)CN(Cc2ccccn2)CCO3)CCN(c2ccccc2F)CC1 | nt | nt | nt | nt | nt | i
COc1cccc(CN2C(=O)NC(C)(C3CCN(Cc4ccc(C)o4)CC3)C2=O)c1OC (configuration not stated) | nt | nt | nt | nt | nt | i
CCSc1nc2ccccc2n1C(=O)/C=C/c1ccc(OC)c(OC)c1 | i | i | 14µM | i | 22µM | i
CC(=NNC(=S)N1CCCCC1)c1cccc(C)n1 | i | nt | 25.1µM | nt | nt | i
O=C(NCc1cccs1)Nc1ccc(Cl)cc1 | i | i | 20µM | i | i | i
Cc1cc2nn(-c3ccc(Cl)cc3)nc2cc1N | i | i | i | i | 22.4µM | i
COC(=O)[C@@H]1CCCN1Cc1ccc2c(c1)CN(Cc1cccn1-c1ccccn1)CCO2 | nt | nt | nt | nt | nt | i
CCOC(=O)C1CCCN(S(=O)(=O)c2ccc(Cl)nc2)C1 (configuration not stated) | i | i | 22µM | nt | i | i
O=C(O)c1cc(NCc2ccc(F)cc2)ccc1N1CCOCC1 | i | i | 32µM | i | i | i
O=C(Cc1c(F)c(F)c(F)c(F)c1F)Nc1nc(-c2ccccc2)cs1 | i | 11µM | i | i | i | i
Cc1cc(N)ccc1-n1c(C)ccc1C | i | i | 32µM | i | i | i
O=C(NCCn1cc(SCc2ccccc2Cl)c2ccccc21)c1cccs1 | nt | nt | i | nt | nt | i
CC(CSC(=O)c1ccccc1)C(=O)N1C[C@@H](Sc2ccccc2)C[C@H]1C(=O)O (some centres not stated) | nt | nt | nt | nt | nt | i

High-throughput results (PubChem)
